Bioassay records as filed in PubChem BioAssay.
Rows were chosen to be rich in hits. Some 7% of all compounds tested hit in one or more screens of this group.
AHR activator: AHR activators, primary screen, cell-based, luminescence, luciferase reporter, human; Aryl hydrocarbon receptor (Homo sapiens), P35869; AHR-responsive luciferase reporter cells; activation, % at 5 µM; 320,000 compounds, 2.5% hits; in the data active = activation above about 47%;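 also: 0% = vehicle wells and 100% = reference agonist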
KLK7 zymogen act: proKLK7 zymogen activators, primary screen, biochemical, fluorescence intensity | purified proKLK7, EDANS-DABCYL substrate fluorescence; 100% is mature enzyme control, 0% vehicle | activation, % at 7 µM | AID 652039, 2013 | 370,000 compounds, 0.9% hits | Kallikrein-7 (Homo sapiens), P49862;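 active = activation above the mean of all tested compounds plus 3 SD, computed per campaign excluding outliers beyond control limits, cut at about 13% in these data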
rCAG binder: binders of r(CAG) RNA repeats, primary screen, biochemical, fluorescence | 370,000 compounds, 1.3% hits | inhibition, % at 3 µM | r(CAG) RNA repeat, TO-PRO-1 dye displacement fluorescence;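 active = inhibition above the plate cutoff, the mean of all test compounds on that plate plus 3 SD, cut at about 35% in these data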;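 also: 0% = DMSO alone and 100% = 100 µM mitoxantrone as full dye displacement; higher means more dye released from RNA so lower well fluorescence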
ADAM17 inh: ADAM17 inhibitors, primary screen, biochemical, QFRET; Disintegrin and metalloproteinase domain-containing protein 17 (Homo sapiens), P78536; recombinant ADAM17, EDANS/DABCYL FRET peptide cleavage; inhibition, % at 6.95 µM; 370,000 compounds, 0.83% hits;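 active = inhibition above the mean of compounds lying between control limits plus 3 SD, set per campaign, cut at about 8.5% in these data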;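 also: 0% = DMSO-only wells as the low control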
ADAM10 inh: human ADAM10 inhibitors, primary screen, biochemical, QFRET, HTS; recombinant ADAM10, EDANS/DABCYL FRET peptide cleavage, 3 h; inhibition, % at 7 µM; AID 720582, 2013; Disintegrin and metalloproteinase domain-containing protein 10 (Homo sapiens), O14672; 370,000 compounds, 0.62% hits;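 active = inhibition above a per-campaign cutoff equal to the mean of compounds falling between control-based bounds plus 3 SD, cut at about 20% in these data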;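 also: 0% = DMSO wells while the 100% control is not disclosed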
Target sequence (O14672 214-748 limits assumed): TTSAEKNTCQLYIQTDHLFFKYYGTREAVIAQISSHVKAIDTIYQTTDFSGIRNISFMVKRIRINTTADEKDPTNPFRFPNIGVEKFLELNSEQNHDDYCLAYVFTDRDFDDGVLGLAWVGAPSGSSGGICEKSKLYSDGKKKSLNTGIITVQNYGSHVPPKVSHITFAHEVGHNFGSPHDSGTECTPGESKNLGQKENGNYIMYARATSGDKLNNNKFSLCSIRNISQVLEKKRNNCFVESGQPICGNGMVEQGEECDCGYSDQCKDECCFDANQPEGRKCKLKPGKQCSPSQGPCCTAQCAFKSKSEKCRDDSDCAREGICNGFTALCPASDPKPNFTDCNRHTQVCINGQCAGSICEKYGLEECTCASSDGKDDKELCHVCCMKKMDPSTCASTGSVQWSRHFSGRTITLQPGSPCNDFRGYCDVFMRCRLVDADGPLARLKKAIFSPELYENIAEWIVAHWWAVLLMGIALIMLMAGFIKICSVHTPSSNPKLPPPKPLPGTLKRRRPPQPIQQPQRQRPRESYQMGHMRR
GRIN3A LBD mod: binders of NR3A ligand-binding domain, primary screen, biophysical, differential scanning fluorimetry, uHTS; 340,000 compounds, 2.5% hits; Tm shift relative to glycine control, % at 25 µM; Glutamate receptor ionotropic, NMDA 3A (GRIN3A) ligand-binding domain; NR3A LBD differential scanning fluorimetry, Tm shift; 0% = protein alone, 100% = glycine-bound protein;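 active = melting temperature shift of at least 10% of the positive control shift, at one fixed dose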
KLK7 act conf: proKLK7 zymogen activators, confirmation, biochemical, fluorescence intensity, triplicate; shares compounds with KLK7 zymogen act; purified proKLK7, EDANS-DABCYL substrate fluorescence; scaled: vehicle 0, mature enzyme 100; activation, % at 7 µM; 3,200 compounds, 68% hits; AID 686949, 2013;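 active = activation, as change over the incubation, above the mean of all tested compounds plus 3 SD, cut at about 13% in these data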
EDANS-DABCYL int: EDANS-DABCYL substrate optical interference, artefact control for kallikrein-7 zymogen activator project, biochemical, fluorescence intensity, high throughput; shares compounds with KLK7 zymogen act; no enzyme, 4 h; solvent 0%, active enzyme control 100%; activation, % at 7 µM; 3,200 compounds, 80% hits;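 active = activation above the all-compound mean plus 3 SD, ignoring values outside control-based bounds, cut at about 4.8% in these data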;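 also: value is the 4 h activation minus the activation read at time zero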
The depositor's hits bear a star; i = inactive; . = no result given; ! = not active in a repeat.

SMILES | AHR activator | KLK7 zymogen act | rCAG binder | ADAM17 inh | ADAM10 inh | GRIN3A LBD mod | KLK7 act conf | EDANS-DABCYL int
CCn1cc(C(=O)N(C)CC(OC)OC)c(=O)c2cc(S(=O)(=O)N3CCOCC3)ccc21 | 0 | 0 | -1 | 0 | -4 | 0 | . | .
COC(=O)C1=C(C)N(Cc2ccc(C(F)(F)F)cc2)C(=NCc2ccccc2)NC1c1cccc(Cl)c1 (centres undefined) | . | 0 | 6 | 5 | 13 | . | . | .
CC[C@]12c3[nH]c4cc(-c5ccco5)ccc4c3CCN1C(=O)[C@@H](CC(=O)NCc1ccco1)C[C@@H]2C(=O)N1CCN(C(=O)c2ccco2)CC1 | . | 134* | 8 | -102 | -345 | 0 | 95* | 104*
O=C(NNC(=O)c1cccnc1)Nc1ccc(Cl)c(Cl)c1 | 16 | 0 | 4 | 2 | 6 | 2 | . | .
Cc1ccc(CN2CCSc3ccc(C(=O)NCCCN4CCN(C)CC4)cc32)cc1 | -2 | 39* | -3 | i | i | 3 | -67 | -78
COC(=O)C1CN(Cc2ccccc2)CCS(=O)(=O)N1Cc1cn(Cc2ccc(F)cc2)nn1 (centres undefined) | . | -1 | 0 | 1 | 3 | . | . | .
FC(F)(F)c1nc2nc(Cl)c(Cl)nc2n1CCCN1CCOCC1 | . | 25* | 1 | -286 | i | . | 2 | 2
COCCCNC(CC(=O)Nc1cc(C)cc(C)c1)C(=O)O (centres undefined) | -2 | 0 | 2 | -2 | 0 | 0 | . | .
O=C(Cn1cnc2ccccc2c1=O)N1CCCCC1 | . | 0 | 5 | -2 | 7 | . | . | .
CS(=O)(=O)NN1C(=O)c2ccccc2NC12CCCC2 | -1 | 72* | -2 | -310 | i | 1 | 38* | 51*
CCc1cc(=O)oc2c3c(cc(OCC(=O)NC4CC4)c12)OC(C)(C)CC3 | 12 | 13* | -6 | i | i | -2 | -86 | -109
Cc1ccc(OC(=O)CCC(=O)Nc2ccc(C(N)=O)cc2)cc1 | 2 | 0 | 2 | -4 | 10 | 1 | . | .
O=S1(=O)N[C@H](Cc2ccccc2)COc2cc(N3CCCC3)ccc21 | . | 1 | 3 | -1 | 2 | . | . | .
Cc1ccc(C)n1-c1ccc(-c2ccnc(N)n2)cc1 | . | 3 | 10 | -38 | -92 | -2 | . | .
COC(=O)[C@]1(C#N)CC(=O)N(C(C)C)[C@@H]1c1ccccc1 | . | 0 | -1 | 1 | 4 | . | . | .
Nc1c2ccccc2nc2ccccc12 | 27 | 14*! | 7 | -216 | i | -5 | 52* | 71*
COc1ccc(S[C@]2(C(=O)N3CCN(C(C)=O)CC3)CC(=O)N[C@@H]2c2ccc(OC)cc2)cc1 | . | 0 | 4 | -1 | -2 | . | . | .
CCOc1cccc(-c2nnc3n2N=C(c2ccc(OC)cc2)CS3)c1 | . | 0 | 2 | 4 | 6 | . | . | .
COc1ccc(C(=O)N(C)[C@H]2C[C@H]3c4[nH]c5ccccc5c4CCN3C(=O)[C@H]2CO)cc1 | . | 44* | 6 | -230 | i | . | 51* | 57*
CSc1nc2nc(Cl)c(Cl)nc2[nH]1 | . | 26* | 1 | i | i | . | 45* | 46*
N=c1oc2ccc3ccccc3c2cc1-c1nnc2n1CCCCC2 | -2 | 63* | 0 | i | i | 1 | 72* | 72*
COC(=O)C1=C(C)N(C)C(=NCc2ccc(OC)cc2)NC1c1cccc(F)c1 (centres undefined) | . | 0 | 10 | 1 | 0 | . | . | .
